# PubChem BioAssay (NCATS)
# Results filed as inconclusive are left out. Entries that show only a call come without a potency. Values without a mark were called inactive. Calls of active or inactive are those of the source. Calls come from the whole dose curve; as a rule, active = well fitted curve in the direction sought with a large enough effect; inconclusive = small, poorly fitted or top-dose-only effect, or another doubt; inactive = no such curve, though single readings can be large; an effect the other way counts as inactive or inconclusive.
# Target: Rap guanine nucleotide exchange factor 3 (Homo sapiens) (UniProt O95398)
# Sequence (O95398 whole entry, looked up): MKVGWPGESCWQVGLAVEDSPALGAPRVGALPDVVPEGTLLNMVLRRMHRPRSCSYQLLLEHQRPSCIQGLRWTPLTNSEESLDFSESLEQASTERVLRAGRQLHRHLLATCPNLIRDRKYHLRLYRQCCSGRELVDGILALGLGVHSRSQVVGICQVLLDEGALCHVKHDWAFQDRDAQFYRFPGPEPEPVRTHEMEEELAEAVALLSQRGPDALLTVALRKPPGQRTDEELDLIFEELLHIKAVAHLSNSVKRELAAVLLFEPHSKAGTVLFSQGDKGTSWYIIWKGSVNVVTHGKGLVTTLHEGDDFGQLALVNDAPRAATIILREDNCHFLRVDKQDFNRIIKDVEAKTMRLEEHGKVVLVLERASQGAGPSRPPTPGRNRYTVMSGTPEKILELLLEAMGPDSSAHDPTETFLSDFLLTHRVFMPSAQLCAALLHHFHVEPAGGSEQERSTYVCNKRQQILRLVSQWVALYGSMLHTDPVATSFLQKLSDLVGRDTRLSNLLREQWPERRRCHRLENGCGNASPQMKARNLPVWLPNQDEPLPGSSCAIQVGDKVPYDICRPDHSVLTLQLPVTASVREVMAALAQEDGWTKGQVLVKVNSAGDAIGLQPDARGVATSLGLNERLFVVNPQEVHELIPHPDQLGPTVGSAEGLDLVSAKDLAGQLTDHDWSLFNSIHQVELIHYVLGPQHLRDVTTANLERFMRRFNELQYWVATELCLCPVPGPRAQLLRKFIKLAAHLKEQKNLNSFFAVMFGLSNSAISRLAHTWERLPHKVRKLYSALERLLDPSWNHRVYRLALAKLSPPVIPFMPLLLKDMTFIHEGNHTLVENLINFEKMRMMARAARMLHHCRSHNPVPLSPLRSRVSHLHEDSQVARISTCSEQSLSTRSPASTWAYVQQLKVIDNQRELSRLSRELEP
# Test: Counterscreen qHTS for antagonist of cAMP-regulated guanine nucleotide exchange factor 3 (EPAC1) (AID 1645888);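 for activity change, negative = inhibition: fluorescence loss as bound BODIPY-GDP is released from Rap1B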
# Settings: Rap1B-BODIPY-GDP nucleotide exchange, fluorescence; series mostly up to 154 µM
# Summary of the method: (§1)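 Rap1B–BODIPY-GDP (250 nM) with 50 uM GDP; compounds pin-transferred to 9.74 nM–152 uM final (activator) or from 7.32 nM upwards (inhibitor). Fluorescence Ex/Em 480/540 nm read at 5 and 30 min, then after adding cAMP or buffer, at room temperature.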
# Potency is the fitted concentration of half-maximal effect.
SMILES,Potency,"activity change, negative = inhibition"
COC(=O)c1sc(S(=O)(=O)N2CCCCC2C)c(C(=O)OC)c1C (stereo not drawn),inactive,–
CCN1CCc2c(sc(NC(=O)Nc3ccc(Cl)c(Cl)c3)c2C(N)=O)C1,100 µM (active),–
Cc1ccc(-c2nc3ccc(C)cn3c2CC2CCCCC2)cc1,inactive,–
CCSC1=NSC2=NC(=O)/C(=C\c3coc4ccccc4c3=O)C(=N)N12,–,72.5% [at 30.8 µM]
N=C1/C(=C\c2coc3ccccc3c2=O)C(=O)N=C2SC=CN12,–,46.8% [at 30.8 µM]
COc1cccc(/C(O)=C/c2nc3ccc(C(=O)NCCc4cccc(C)c4)cc3[nH]c2=O)c1,inactive,–
N#Cc1cc(Br)ccc1N=C1CCCN1c1ccccc1,inactive,–
CCOC(=O)c1ccc2[nH]cc(C(C)=O)c(=O)c2c1,inactive,–
O=C1C=C(c2c(O)ccc3ccccc23)c2ccccc2C1=O,inactive,–
COC(=O)c1ccc(Cn2nc(-c3cc(C)ccc3C)ccc2=O)cc1,inactive,–
COc1ccc(C(=O)Nc2nc(-c3ccc(OC)cc3)c(-c3ccc([N+](=O)[O-])cc3)s2)cc1,inactive,–
COc1ccc2c(c1)C(=O)CCC2c1ccccc1 (stereo not drawn),inactive,–
COc1ccccc1N1N=C(C(=O)c2ccccc2)C2C(=O)N(c3ccc(Br)cc3)C(=O)C21 (stereo not drawn),inactive,–
COc1ccc(-c2nn(-c3ccccc3)cc2/C=C2/SC(=S)N(CCC(=O)O)C2=O)cc1,inactive,–
CN(C(=O)c1cc2c(cc1Br)OCO2)c1cccc2ccccc12,inactive,–
CCN1C(=O)C(=CC=CN(C)c2ccccc2)SC1=S,–,12.2% [at 30.8 µM]
CNC(=O)c1csc(Cc2c(Cl)sc3ccc(Cl)cc23)n1,inactive,–
O=C(NCCOc1ccccc1F)c1ccccc1SCc1ccc(F)cc1,inactive,–
COc1ccc2c(c1)CCC1C2=NN(/C(C)=C/C(C)=O)C1c1cccc(F)c1 (stereo not drawn),inactive,–
Cc1ccc(N=Cc2c(O)n(-c3nccs3)c(=O)c3ccccc23)c(C)c1,–,7.45% [at 30.8 µM]

SMILES,Potency,"activity change, negative = inhibition"
O=C(NCc1cccc(F)c1)c1cccc2c1C(=O)c1ccc(N3CCOCC3)cc1S2(=O)=O,inactive,–
CC(C)CC1=NN2C(=N)/C(=C\c3coc4ccccc4c3=O)C(=O)N=C2S1,–,51.1% [at 30.8 µM]
Cc1cccc(N2CCN(S(=O)(=O)c3ccc4c(c3)CCN4C(=O)CCC(=O)O)CC2C)c1 (stereo not drawn),inactive,–
COc1ccc(CCNC(=S)N2CCN(S(=O)(=O)c3ccc(F)cc3)CC2)cc1,inactive,–
CC[n+]1ccc(/C=C/c2c[nH]c3ccccc23)cc1,inactive,–
Brc1ccc(CSc2nccn2-c2ccccc2)cc1,inactive,–
CC(=O)CCc1oc2c([N+](=O)[O-])cccc2c1-c1ccc(C)o1,inactive,–
COc1ccc(C(=O)N(CCc2ccccc2)Cc2cccs2)c(OC)c1,inactive,–
Cc1ccc(S(=O)(=O)/N=C2\C=C(NS(=O)(=O)c3ccccc3)C(=O)c3ccccc32)cc1,inactive,–
COc1ccc(NC(=O)NS(=O)(=O)c2ccc(C)cc2)cn1,inactive,–
CCN1CCN(c2ccc(S(=O)(=O)N3CCCCC3)cc2NC(=O)c2cccc(OC(F)F)c2)CC1,inactive,–
O=C1CC2(CCN(S(=O)(=O)c3ccccc3F)CC2)Oc2ccccc21,inactive,–
Oc1ccc(N=Cc2sc3ccccc3c2Cl)cc1,inactive,–
COc1ccccc1C(=O)Oc1ccc2c(c1)O/C(=C\c1ccncc1)C2=O,inactive,–
O=C(NC1CCCC1)c1cccc2c1C(=O)c1ccc(N3CCCCC3)cc1S2(=O)=O,inactive,–
O=C1/C(=C\c2cc(Cl)c(O)c(Cl)c2)SC(=S)N1Cc1ccccc1,inactive,–
CC(C)N1CCc2c(sc(NC(=O)c3ccc(C(=O)c4ccccc4)cc3)c2C(N)=O)C1,inactive,–
O=S(=O)(c1ccc(Cl)c2ccccc12)N1CCCC1,inactive,–
COc1ccc(C2CC(c3cccs3)=NN2c2ccc(C=O)cc2)cc1 (stereo not drawn),inactive,–

# Target: Rap guanine nucleotide exchange factor 3 (Homo sapiens) (UniProt O95398)
# Test: Counterscreen qHTS for agonist of cAMP-regulated guanine nucleotide exchange factor 3 (EPAC1) (AID 1645889); note: nearly all actives have a fitted effect of over 40% in size
# Settings: EPAC1 Rap1B-BODIPY-GDP exchange, fluorescence; series mostly up to 154 µM
# Summary of the method: as §1
row,SMILES,Potency
1,COC(=O)c1sc(S(=O)(=O)N2CCCCC2C)c(C(=O)OC)c1C (stereo not drawn),inactive
2,CCN1CCc2c(sc(NC(=O)Nc3ccc(Cl)c(Cl)c3)c2C(N)=O)C1,112 µM (active)
3,COc1cccc(/C(O)=C/c2nc3ccc(C(=O)NCCc4cccc(C)c4)cc3[nH]c2=O)c1,inactive
4,N#Cc1cc(Br)ccc1N=C1CCCN1c1ccccc1,inactive
5,O=C1C=C(c2c(O)ccc3ccccc23)c2ccccc2C1=O,35.5 µM (active)
6,COC(=O)c1ccc(Cn2nc(-c3cc(C)ccc3C)ccc2=O)cc1,inactive
7,COc1ccc(C(=O)Nc2nc(-c3ccc(OC)cc3)c(-c3ccc([N+](=O)[O-])cc3)s2)cc1,63.1 µM (active)
8,COc1ccccc1N1N=C(C(=O)c2ccccc2)C2C(=O)N(c3ccc(Br)cc3)C(=O)C21 (stereo not drawn),17.8 µM (active)
9,CCN1C(=O)C(=CC=CN(C)c2ccccc2)SC1=S,11.2 µM (active)
10,O=C(NCCOc1ccccc1F)c1ccccc1SCc1ccc(F)cc1,inactive
11,CC(C)CC1=NN2C(=N)/C(=C\c3coc4ccccc4c3=O)C(=O)N=C2S1,12.6 µM (active)
12,Cc1cccc(N2CCN(S(=O)(=O)c3ccc4c(c3)CCN4C(=O)CCC(=O)O)CC2C)c1 (stereo not drawn),inactive
13,CC[n+]1ccc(/C=C/c2c[nH]c3ccccc23)cc1,44.7 µM (active)
14,Brc1ccc(CSc2nccn2-c2ccccc2)cc1,1.58 µM (active)
15,COc1ccc(C(=O)N(CCc2ccccc2)Cc2cccs2)c(OC)c1,inactive
16,Cc1ccc(S(=O)(=O)/N=C2\C=C(NS(=O)(=O)c3ccccc3)C(=O)c3ccccc32)cc1,inactive
17,COc1ccc(NC(=O)NS(=O)(=O)c2ccc(C)cc2)cn1,63.1 µM (active)
18,CCN1CCN(c2ccc(S(=O)(=O)N3CCCCC3)cc2NC(=O)c2cccc(OC(F)F)c2)CC1,inactive
19,O=C1CC2(CCN(S(=O)(=O)c3ccccc3F)CC2)Oc2ccccc21,10 µM (active)
20,Oc1ccc(N=Cc2sc3ccccc3c2Cl)cc1,inactive
21,COc1ccccc1C(=O)Oc1ccc2c(c1)O/C(=C\c1ccncc1)C2=O,35.5 µM (active)
22,O=C(NC1CCCC1)c1cccc2c1C(=O)c1ccc(N3CCCCC3)cc1S2(=O)=O,inactive
23,O=S(=O)(c1ccc(Cl)c2ccccc12)N1CCCC1,inactive
24,COc1ccc(C2CC(c3cccs3)=NN2c2ccc(C=O)cc2)cc1 (stereo not drawn),44.7 µM (active)
